Test results from PubChem BioAssay AID1159606 (Sanford-Burnham Center for Chemical Genomics, 2016).
Out of some 360,000 compounds screened, about 7,300 (2%) were called active. No stated cut-off is given here; in the data, active means inhibition above about 50%; inactive means the rest. The entries come from a sample that favours actives as a whole.

experiment: blockers of TWEAK-induced Fn14 reporter activity – luciferase reporter cells, uHTS, primary screen (AID 1159606); details: TWEAK-stimulated Fn14 reporter cells, luciferase luminescence, 8 h; at 10 µM; active compounds read high

Structure (SMILES)	inhibition
COc1ccc(C(=O)n2nc(C)c(Br)c2C)cc1OC	-7.65% (inactive)
CCCOc1ccc(F)cc1-c1cc(C(=O)Nc2ccc(F)cc2)[nH]n1	37.3% (inactive)
CCc1nc2cccnc2n1-c1ccc(C(=O)O)cc1	2.68% (inactive)
Cc1cccc2sc(N(CCCN(C)C)C(=O)CCS(=O)(=O)c3ccccc3)nc12	61.9% (active)
COc1ccc(OC)c(-c2csc(NC(=O)C3=NNC(=O)CC3)n2)c1	-2.91% (inactive)
Cc1ccc(NC(=O)CSCC(=O)N2CCOCC2)cc1	-11.3% (inactive)
CN(Cc1cn(Cc2ccc(C(F)(F)F)cc2)nn1)C1CN(Cc2cn(Cc3ccc(C(F)(F)F)cc3)nn2)S(=O)(=O)C1 (stereo not drawn)	33.8% (inactive)
O=C(Nc1ccn(Cc2ccccc2)n1)c1n[nH]c([N+](=O)[O-])c1Cl	73.8% (active)
O=C(C1CCC1)N1CCN(S(=O)(=O)c2ccc([N+](=O)[O-])cc2)CC1	4.46% (inactive)
COc1ccc(C2OC(CCc3ccccc3)Cc3[nH]c(=S)[nH]c(=O)c32)cc1 (stereo not drawn)	-31.7% (inactive)
OC[C@@H]1CN(Cc2cccs2)C[C@H](n2cnc3c(NC4CCCC4)ncnc32)O1	3.36% (inactive)
CS(=O)(=O)N(CC(=O)N1CCN(Cc2ccccc2)CC1)c1ccc2c(c1)OCCO2	14.7% (inactive)
Cn1c(=O)c2c(nc(SCCNS(=O)(=O)c3ccccc3)n2C)n(C)c1=O	3.41% (inactive)
O=C1c2ccccc2C(=O)N1CC1c2ccccc2CCN1S(=O)(=O)c1ccccc1 (stereo not drawn)	4.13% (inactive)
COc1ccc(C(=O)CSc2n[nH]c(N)n2)cc1	-14.2% (inactive)
COCCN(C(=O)CC1CCCCC1)c1c(N)n(CC(C)C)c(=O)[nH]c1=O	19.1% (inactive)
COc1cc(/C=C(/NC(=O)c2ccc(Cl)cc2Cl)C(=O)O)cc(OC)c1OC	15.3% (inactive)
CCOC(=O)c1cc(NC(=O)SCC(=O)O)c(C)nc1C	-2.03% (inactive)
O=C(Nc1cccc(Cl)c1)Nc1ccccc1NS(=O)(=O)c1cccs1	10.4% (inactive)
COc1ccc(C(O)c2nc(-c3ccc(OC)nc3)cs2)cc1 (stereo not drawn)	-2.94% (inactive)
COc1cc(-c2n[nH]c(=S)n2Cc2ccccc2)cc(OC)c1OC	-2.96% (inactive)
Cc1ccc(-n2c(-c3ccc(Cl)cc3)n[nH]c2=S)cc1	104% (active)
COc1cccc(-c2nc3nc(C)cc(C)n3c2NC2CCCCC2)c1	-20.7% (inactive)
CC(=O)c1c(C)oc2ccc(NS(=O)(=O)c3ccccc3)cc12	21.6% (inactive)

Structure (SMILES)	inhibition
O=S(=O)(Nc1ccc(O)c2ccccc12)c1ccc(OC(F)(F)F)cc1	84.1% (active)
Cc1nc2cc(NCc3cccs3)ccc2n1C	-6.1% (inactive)
CCOC(=O)/C(=N\Nc1ccccc1[N+](=O)[O-])c1csc(Nc2ccccc2)n1	8.54% (inactive)
Cc1ccc(OCC(=O)Nc2ccc(NC(=O)c3cccs3)cc2)c(C)c1	-68.7% (inactive)
Cc1ccc(-c2nc3c(C)cc(Br)cn3c2Cc2ccccc2)cc1	13.1% (inactive)
CNC(=O)c1c(NC(NC(=O)c2ccco2)C(=O)c2ccc(Cl)cc2)sc2c1CCCC2 (stereo not drawn)	-9.64% (inactive)
Cc1ccc2nc(NC(=O)C3CCN(S(=O)(=O)c4ccc5c(c4)oc(=O)n5C)CC3)sc2c1	61.3% (active)
CSCCC(NC(=O)C1CCC(C)CC1)C(=O)NCc1ccco1 (stereo not drawn)	-2.99% (inactive)
CCC1(C)NC(=O)N(CC(=O)N2CCN(c3cccc(Cl)c3)CC2)C1=O (stereo not drawn)	5.53% (inactive)
Cc1cc(Cl)c(S(=O)(=O)Nc2ccc3c(c2)OCCO3)cc1OCC(N)=O	86.8% (active)
O=C(Cc1ccc(Cl)cc1)NC1CCS(=O)(=O)C1 (stereo not drawn)	-0.04% (inactive)
C#CCNC(=O)C1=C[C@@H](c2ccccc2)[C@H](CCCO)[C@@H](OCC)O1	4.59% (inactive)
CC(C)C[C@@H](N)c1nnc(SCC(=O)c2ccc(Cl)cc2)o1	58.5% (active)
CC(=O)N1CCCc2cc(S(=O)(=O)N3CCCC(C(=O)N4CCN(c5cccc(Cl)c5)CC4)C3)ccc21 (stereo not drawn)	87.5% (active)
CCc1nc2c(OCC(N)=O)cccn2c1N(C)C(=O)c1ccc(OC)cc1	-0.65% (inactive)
CC[C@H]1CN2CCc3cc(OC)c(OC)cc3[C@@H]2C[C@@H]1C[C@H]1NCCc2cc(OC)c(OC)cc21	98% (active)
COc1ccc(Oc2cn[nH]c2-c2ccc(OC)cc2O)cc1	-3.87% (inactive)
C[C@@H]1CN([C@@H](C)CO)C(=O)c2cc(NS(C)(=O)=O)ccc2O[C@@H](C)CCCCO[C@H]1CN(C)C(=O)Nc1ccc2c(c1)OCO2	-5.22% (inactive)
Cc1ccc(N2CCN(c3ccc(C)cc3)C2c2ccccn2)cc1	-16.7% (inactive)
CCN(CC)C(=O)c1nc[nH]c1C(=O)N(C)Cc1ccccc1	6.48% (inactive)
CCCCCn1nnnc1C1c2ccccc2C(=O)N1Cc1ccco1 (stereo not drawn)	16.5% (inactive)
COC(=O)[C@]12CCCCC=C1N(Cc1ccccc1)C(=O)[C@H](CC(=O)NCc1ccc(C)o1)C2	9.51% (inactive)
Cc1cc(CNC(=O)C2CCC(=O)N(CCc3ccc(Cl)cc3)C2)no1 (stereo not drawn)	0.87% (inactive)
CCCS(=O)(=O)NC(=O)C1(C)CCCN(C(=O)c2cccs2)C1 (stereo not drawn)	-4% (inactive)

Structure (SMILES)	inhibition
COc1ccccc1OCc1nc2ccccc2s1	72.9% (active)
N#CCSc1nc(-c2ccccc2)nc2ccc(F)cc12	85.4% (active)
C/C(=N/OC(=O)c1cccc(C(F)(F)F)c1)c1cnccn1	-1.14% (inactive)
O=S1(=O)CC(N2CCN(Cc3ccccc3F)CC2)CN1Cc1cn(Cc2cccc(C(F)(F)F)c2)nn1 (stereo not drawn)	10.4% (inactive)
CCCCOC(=O)c1ccc(NC(c2ccc(C)cc2)P(=O)(OC)OC)cc1 (stereo not drawn)	4.7% (inactive)
CC(=O)C1C(c2ccc(Cl)cc2)c2c(n[nH]c2C)CC1(C)O (stereo not drawn)	-9.34% (inactive)
Cc1cc(NS(=O)(=O)c2ccc(NC(=O)c3cccnc3)cc2)nc(C)n1	14.2% (inactive)
CCN1CCN(C(=O)C2(NC(=O)Nc3cccc(F)c3)CCCCC2)CC1	6.11% (inactive)
COc1ccc(NC(=O)c2ccccc2CC[N+](=O)[O-])cc1	2.4% (inactive)
Cc1ccc(NC(=O)N2CCC(c3nc4c(nnn4Cc4c(F)cccc4Cl)c(=O)[nH]3)CC2)cc1	19.1% (inactive)
Cc1ccc(-c2c(C)n([O-])c3c([n+]2=O)CCC3)cc1	19% (inactive)
COc1ccccc1C(=O)N(C1=NC(C)CS1)c1ccc(Cl)cc1 (stereo not drawn)	10.7% (inactive)
O=S(=O)(Nc1ccc(OC(F)(F)F)cc1)c1cccc2nonc12	-6.65% (inactive)
COc1ccc2[nH]c3c(c2c1)CCN1C(=O)C(CC(=O)NCCCN(C)C)C[C@H](C(=O)N2CCOCC2)[C@@]31CCC1CCCC1 (stereo partly drawn)	-4.84% (inactive)
CCOC(=O)[C@]12CCCC=C1N(Cc1ccc3c(c1)OCO3)C(=O)[C@H](CC(=O)NCc1cccs1)C2	15.5% (inactive)
Cc1cccc(-n2ncc(Cl)c(Cl)c2=O)c1	94.7% (active)
Cc1cc(Cl)ccc1-c1nc(NCCN(C)C)nc2ccsc12	-11.1% (inactive)
Cc1oc2c(C)c3oc(=O)c(CC(=O)N[C@@H](CC(C)C)C(=O)N[C@@H](Cc4ccccc4)C(=O)O)c(C)c3cc2c1C	-9.29% (inactive)
COC(=O)[C@]12CCCCC=C1N(Cc1cccc3ccccc13)C(=O)[C@H](CC(=O)N1CCOCC1)C2	-1.32% (inactive)
Cc1cc(C)cc(NC(=S)NCCc2c[nH]c3ccccc23)c1	7.03% (inactive)
O=c1c2ccccc2ncn1CCc1ccncc1	-5.08% (inactive)
CN(C(=O)Nc1ccc(Cl)cc1)n1cnc2ccccc2c1=O	1.4% (inactive)
CSc1ccccc1C(=O)Nc1cccc(C(C)=O)c1	0.31% (inactive)
N#Cc1ccsc1NC(=O)CN1CCCCC1	-0.37% (inactive)

Structure (SMILES)	inhibition
CCOCCCN(C)C1CCN(C(=O)c2oc3ccccc3c2NC(=O)COc2cccc(C)c2)CC1	-4.99% (inactive)
O=C(O)c1cc(S(=O)(=O)N(Cc2ccccc2)c2cccc(C(F)(F)F)c2)ccc1Cl	9.03% (inactive)
N#CCC(=O)Nc1ccc(C(=O)OCC(=O)Nc2sc3c(c2C#N)CCCC3)cc1	-31.7% (inactive)
Cc1ccc(Cn2nnc3c(=O)[nH]c(C4CCN(S(=O)(=O)/C=C/c5ccccc5)CC4)nc32)cc1	50.3% (active)
COC(=O)[C@@]1(Cc2ccc(F)cc2)[C@H]2c3cc(C(=O)N(C)C)n(CCc4c[nH]c5ccc(OC)cc45)c3C[C@H]2CN1C(=O)c1ccccc1	34.5% (inactive)
O=C(CC(O)(C(F)(F)F)C(F)(F)F)Nc1ccc(Cl)c(Cl)c1	56.3% (active)
CCSc1nc(=S)n(CC)c(C)c1C(C)=O	-1.72% (inactive)
COC(=O)C(Cc1c[nH]c2ccccc12)NC(=O)CCNC(=O)c1ccco1 (stereo not drawn)	-24.2% (inactive)
Cc1ccc(C(=O)CSc2ccccc2C(=O)O)cc1	53.3% (active)
Cc1cc(C(=O)COC(=O)CCCN2C(=O)c3ccccc3C2=O)c(C)n1C	5.35% (inactive)
O=C(CSc1ccccc1F)NC1CCS(=O)(=O)C1 (stereo not drawn)	2.35% (inactive)
Cc1ccc(OCC(=O)Nc2ccccc2Sc2ccc(Cl)cc2)c([N+](=O)[O-])n1	13.7% (inactive)
O=C(Nc1cccc(S(=O)(=O)N2CCCCC2)c1)c1cncc(Br)c1	20.6% (inactive)
O=S(=O)(NCc1ccccc1Cl)c1cnc[nH]1	-2.25% (inactive)
CC1CN/C(=C\C(=O)c2ccc(Br)cc2)C(=O)N1 (stereo not drawn)	62.2% (active)
COc1ccc2cc(CCl)c(Cl)nc2c1	3.18% (inactive)
O=C(N/N=C/c1cc([N+](=O)[O-])ccc1O)/C(=C\c1cccs1)NC(=O)c1ccccc1	5.24% (inactive)
CCCCCCCCN1C(=O)[C@H](CC(=O)NCC23CC4CC(CC(C4)C2)C3)C[C@@]2(C(=O)OC)CCCCC=C12	8.39% (inactive)
Cc1ccc(S(=O)(=O)Nc2ccccc2CNc2c(C)n(C)n(-c3ccccc3)c2=O)cc1	12.4% (inactive)
COc1cc(C(O)c2nc(-c3cnn(C)c3)cs2)ccc1F (stereo not drawn)	-2.28% (inactive)
C=CCn1c(C)cc(C2=NNC(=NCC)SC2)c1C	107% (active)
